Assay [1] concerns the target Estrogen receptor (Homo sapiens) (UniProt P03372). Description: qHTS assay for small molecule agonists of estrogen receptor alpha signaling (AID 588514).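 Also: 0% = vehicle only and 100% = reference agonist; nearly all actives have a fitted effect of over 70% in size.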 The method, boiled down: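 Efficacy is expressed against 20 nM 17-beta-estradiol (100%) and DMSO basal (0%); EC50 from Hill equation. Assay: beta-lactamase reporter in ER-alpha-UAS-bla HEK 293 cells, 18 h compound incubation, CCF4 detection.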
(Quantitative high-throughput screening tests each substance at several concentrations.)

Assay [2] concerns the target Bile acid receptor (Homo sapiens) (UniProt Q96RI1). Description: qHTS assay for small molecule antagonists of farnesoid X receptor signaling (AID 588526). Also: % is scaled to controls: 0 for no effect and ±100 for the full control effect. The method, boiled down: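 Concentration-response titrations were fitted to the Hill equation for half-maximal inhibition and maximal response, with data normalised to 50 uM chenodeoxycholic acid and DMSO control wells. Cells: FXR-UAS-bla HEK293T, dialyzed FBS.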

The target is the same in assay [3]. The assay can be described thus: qHTS assay for small molecule agonists of farnesoid X receptor signaling (AID 588527).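 Also: series mostly up to about 77 µM; 0% = vehicle basal and 100% = reference agonist.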 As to conditions: HEK293T FXR-UAS-bla, beta-lactamase ratio, 16 h; activation: stronger effect = higher value. The method, boiled down:
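Quantitative HTS used FXR-UAS-bla HEK293T cells with 16 h compound incubation at 37 C. EC50 values came from concentration-response curves normalized to chenodeoxycholic acid.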

The target of assay [4] is Glucocorticoid receptor (Homo sapiens) (UniProt P04150). The assay can be described thus: qHTS assay for small molecule agonists of glucocorticoid receptor signaling (AID 588532; active = well fitted curve in the direction sought with a large enough effect in the signal ratio, with a control signal flat; the % refers to the signal ratio;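 also: 100% = dexamethasone at 0.1 µM and 0% = DMSO only wells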). The conditions noted are these: HeLa MMTV-bla, beta-lactamase ratio, agonist, 18 h; activation: stronger effect = higher value, percent of dexamethasone control, DMSO zero. The method, boiled down:
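MMTV-bla HeLa, beta-lactamase reporter; medium with 1% charcoal/dextran-stripped FBS; cpds up to 92 uM, 18 h, 37 C; CCF4 readout 460/530 nm; Hill fit → EC50, efficacy vs 0.1 uM dexamethasone = 100%.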

The target is the same in assay [5]. The assay can be described thus: qHTS assay for small molecule antagonists of glucocorticoid receptor signaling (AID 588533; active = well fitted inhibition curve with a large enough effect in the signal ratio, with a control signal flat, not every such curve was filed as active; the % refers to the signal ratio;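 also: cells stimulated with 2 nM dexamethasone as agonist; % is scaled to controls: 0 for no effect and ±100 for the full control effect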). The method, boiled down: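 Antagonist-mode qHTS: compound titrations added to GRE-bla HeLa cells, then dexamethasone 2 nM final; 18 h, 37 C. CCF4 FRET fluorescence normalized to dexamethasone and DMSO; IC50 from Hill fit.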
A short description of assay [6]: qHTS assay for small molecule antagonists of peroxisome proliferator-activated receptor delta signaling (AID 588535; active = well fitted inhibition curve with a large enough effect in the signal ratio, with a control signal flat, not every such curve was filed as active; the % refers to the signal ratio;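 as to max response: cells co-treated with a PPAR-delta agonist as stimulator during compound exposure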). As to conditions: HEK293T PPARd-UAS-bla, beta-lactamase FRET ratio, 18 h; 460 nm channel. The method, boiled down:
(§1)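 Inhibition of PPAR-delta response element-driven beta-lactamase expression is measured in HEK293T cells exposed to a compound titration series for 18 hrs at 37 C. Half-maximal inhibition comes from Hill equation fitting.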

The target of assay [7] is Peroxisome proliferator-activated receptor delta (Homo sapiens) (UniProt Q03181). The assay is described as above. The method, boiled down:
as §1

Assay [8] addresses Peroxisome proliferator-activated receptor gamma (Homo sapiens) (UniProt P37231). Description: qHTS assay for small molecule agonists of peroxisome proliferator-activated receptor gamma signaling (AID 588536; active = well fitted curve in the direction sought with a large enough effect in the signal ratio, with a control signal flat, not every such curve was filed as active; the % refers to the signal ratio). The method, boiled down: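 Using GeneBLAzer HEK293 cells, response was quantified by CCF4 fluorescence and normalized between basal DMSO (0%) and rosiglitazone 2 uM (100%); curves yielded half-maximal stimulation concentration and efficacy.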

A short description of assay [9]: qHTS assay for small molecule antagonists of retinoid X receptor alpha signaling (AID 588546).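 Also: cells stimulated with 9-cis-retinoic acid as agonist; % is scaled to controls: 0 for no effect and ±100 for the full control effect.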 The conditions noted are these: HEK293T RXRa-UAS-bla, beta-lactamase ratio, antagonist mode; measured here: W530 green channel, cytotoxicity proxy. The method, boiled down:
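Beta-lactamase reporter inhibition, read as CCF4 fluorescence ratio (ex 405, em 460/530 nm) after 2 h at RT. HEK293T UAS-bla cells, 2500/well, were stimulated with 9-cis-RA at 500 or 100 nM final alongside test compound for 18 h at 37 C.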

A short description of assay [10]: qHTS assay for small molecule agonists of the antioxidant response element (ARE) signaling pathway (AID 651741; active = well fitted activation curve with a large enough effect in the signal ratio; the % refers to the signal ratio; also: potency is read from the fitted curve at half-maximal effect). The method, boiled down:
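Reporter: beta-lactamase under ARE, stably in HepG2. Exposure: 16 h, 37 C, compounds delivered in DMSO by pin tool after 5 h cell preincubation. Readout: FRET substrate fluorescence after 2 h at RT.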

A short description of assay [11]: qHTS assay for small molecule activators of the nuclear factor-kappa B (NF-kB) signaling pathway (AID 651749; active = well fitted activation curve with a large enough effect in the signal ratio; the % refers to the signal ratio; also: series mostly up to about 77 µM; % of control where 0% means no effect). As to conditions: NF-kB-bla ME-180 cells, beta-lactamase FRET ratio, 16 h; activation: stronger effect = higher value. The method, boiled down: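 Human ME-180 cervical cells with an NF-kB-bla construct; compounds added via 23 nL pin transfer, DMSO as vehicle; incubation 16 hr. Reporter activity measured by FRET disruption.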

Assay [12] can be described thus: qHTS assay for environmental chemicals that activate the Aryl hydrocarbon Receptor (AhR) signaling pathway (AID 651777; active = well fitted curve in the direction sought with a large enough effect; an effect the other way counts as inactive or inconclusive; also: nearly all actives have a fitted effect of over 15% in size; also: potency is read from the fitted curve at half-maximal effect; as to activation: % of control where 0% means no effect). As to conditions: 1A2-DRE human hepatoma cells, luciferase, 24 h; activation: stronger effect = higher value. The method, boiled down:
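Measured luciferase activity, read 30 min after One-Glo addition at room temperature, from human hepatoma cells bearing a dioxin response element–CYP1A2 promoter reporter and exposed to compound for 24 hr at 37 C.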

Assay [13] is described as follows: qHTS assay for small molecule agonists of the antioxidant response element (ARE) signaling pathway measured by Nrf2-dependant transcriptional activity (AID 720636; active = well fitted curve in the direction sought with a large enough effect in the repeat runs; an effect the other way counts as inactive or inconclusive;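 also: HepG2 cells with an ARE-driven luciferase reporter; % of control where 0% means no effect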). The method, boiled down:
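In HepG2 cells engineered with an Nrf2-responsive luciferase gene, ARE induction was quantified as luminescence after 16 hr compound treatment at 37 C.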

The nature of assay [14]: qHTS assay for cell viability of HEK293 cells (AID 743288; active = well fitted curve in the direction sought with a large enough effect; an effect the other way counts as inactive or inconclusive; also: % is scaled to controls: 0 for no effect and ±100 for the full control effect; nearly all actives have a fitted effect of over 50% in size). The conditions noted are these: ATP luminescence (CellTiter-Glo), 18 h; max response: stronger effect = lower value. The method, boiled down: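 Readout is luciferase-coupled ATP content (CellTiter-Glo luminescence, 30 min room temperature) as a measure of metabolically competent cells. Parental HEK293 cells were plated 5 h or more before compound addition, then treated 18 h at 37 C.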

Assay [15] is described as follows: qHTS assay for cell viability of the p53RE-bla HCT-116 cell line (AID 743292; active = well fitted curve in the direction sought with a large enough effect; an effect the other way counts as inactive or inconclusive; also: % is scaled to controls: 0 for no effect and ±100 for the full control effect; nearly all actives have a fitted effect of over 55% in size). The method, boiled down:
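Intracellular ATP of p53RE-bla HCT-116 cells measured by luciferase luminescence following 16 h compound incubation at 37 C; DMSO-only wells served as vehicle controls.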

Assay [16] has as its target Nuclear receptor subfamily 1 group I member 2 (Rattus norvegicus) (UniProt Q9R1A7). The assay can be described thus: qHTS assay for small molecule activators of the rat pregnane X receptor (rPXR) signaling pathway (AID 651751; call rule not given here; also: 0% is about no effect). As to conditions: rPXR reporter cells, luciferase (One-Glo), 24 h.
The target of assay [17] is Peroxisome proliferator-activated receptor gamma (Homo sapiens) (UniProt P37231). Description: qHTS assay for small molecule antagonists of peroxisome proliferator-activated receptor gamma signaling (AID 588537; active = well fitted inhibition curve with a large enough effect in the signal ratio, with a control signal flat, not every such curve was filed as active; the % refers to the signal ratio; also: potency is read from the fitted curve at half-maximal effect). The method, boiled down: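 Compounds are tested as concentration series for inhibition of rosiglitazone-driven (50 nM) reporter expression in GeneBLAzer PPAR-gamma-UAS-bla HEK293 cells. After 16 h at 37 C, CCF4 substrate is added for 2 h at room temperature and blue/green fluorescence is measured.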
Peroxisome proliferator-activated receptor gamma (Homo sapiens), sequence (P37231 whole entry, looked up): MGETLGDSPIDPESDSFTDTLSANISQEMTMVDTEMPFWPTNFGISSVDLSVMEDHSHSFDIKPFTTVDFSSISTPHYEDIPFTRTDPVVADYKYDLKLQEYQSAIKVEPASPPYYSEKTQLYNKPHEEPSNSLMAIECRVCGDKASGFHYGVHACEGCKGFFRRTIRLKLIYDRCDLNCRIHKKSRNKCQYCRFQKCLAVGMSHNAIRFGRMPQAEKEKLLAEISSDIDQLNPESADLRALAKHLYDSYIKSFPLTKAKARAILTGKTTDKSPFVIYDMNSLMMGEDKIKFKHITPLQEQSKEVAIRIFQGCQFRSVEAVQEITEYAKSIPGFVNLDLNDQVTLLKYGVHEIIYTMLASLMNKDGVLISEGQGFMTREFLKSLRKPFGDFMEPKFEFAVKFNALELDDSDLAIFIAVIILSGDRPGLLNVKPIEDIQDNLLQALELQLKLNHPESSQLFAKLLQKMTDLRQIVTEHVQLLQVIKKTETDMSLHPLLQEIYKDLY

For assay [18], the target named is Thyroid hormone receptor beta (Homo sapiens) (UniProt P10828). Description: qHTS assay for small molecule antagonists of thyroid hormone receptor beta signaling (AID 588547; active = well fitted inhibition curve with a large enough effect in the signal ratio, with a control signal flat, not every such curve was filed as active; the % refers to the signal ratio;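 also: cells stimulated with 0.4 nM T3 agonist during compound exposure; series mostly up to about 77 µM; % is scaled to controls: 0 for no effect and ±100 for the full control effect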). The conditions noted are these: TR-UAS-bla HEK293, beta-lactamase ratio, antagonist mode, 18 h. The method, boiled down:
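TR-UAS-bla GripTite HEK293 cells in 2% charcoal/dextran FBS medium were preincubated 4 h at 37 C, given compound (0.59 nM to 92 uM) plus 0.4 nM T3 (final) for 18 h, then CCF4 for 2 h at RT; Hill fit gave IC50.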

A short description of assay [19]: qHTS assay for small molecule activators of the human pregnane X receptor (PXR) signaling pathway (AID 720659; call rule not given here; also: 0% is about no effect).

Records with an inconclusive call do not appear. Activity calls are given as the source filed them. Unless noted, calls follow the shape of the full dose curve.

Bile acid receptor (Homo sapiens), sequence (Q96RI1 whole entry, looked up): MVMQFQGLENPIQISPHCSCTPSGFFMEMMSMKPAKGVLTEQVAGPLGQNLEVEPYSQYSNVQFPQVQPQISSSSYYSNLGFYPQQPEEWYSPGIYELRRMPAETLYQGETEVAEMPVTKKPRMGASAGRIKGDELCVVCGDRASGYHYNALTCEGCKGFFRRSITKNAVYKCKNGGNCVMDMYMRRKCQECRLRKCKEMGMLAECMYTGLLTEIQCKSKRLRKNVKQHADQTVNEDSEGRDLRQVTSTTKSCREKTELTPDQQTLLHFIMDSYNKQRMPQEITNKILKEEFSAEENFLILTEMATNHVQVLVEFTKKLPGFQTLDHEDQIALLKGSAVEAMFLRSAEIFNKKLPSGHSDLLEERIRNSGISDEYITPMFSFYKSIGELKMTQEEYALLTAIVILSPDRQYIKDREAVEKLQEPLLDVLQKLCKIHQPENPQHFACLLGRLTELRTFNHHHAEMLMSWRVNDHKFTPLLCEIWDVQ
Estrogen receptor (Homo sapiens), sequence (P03372 whole entry, looked up): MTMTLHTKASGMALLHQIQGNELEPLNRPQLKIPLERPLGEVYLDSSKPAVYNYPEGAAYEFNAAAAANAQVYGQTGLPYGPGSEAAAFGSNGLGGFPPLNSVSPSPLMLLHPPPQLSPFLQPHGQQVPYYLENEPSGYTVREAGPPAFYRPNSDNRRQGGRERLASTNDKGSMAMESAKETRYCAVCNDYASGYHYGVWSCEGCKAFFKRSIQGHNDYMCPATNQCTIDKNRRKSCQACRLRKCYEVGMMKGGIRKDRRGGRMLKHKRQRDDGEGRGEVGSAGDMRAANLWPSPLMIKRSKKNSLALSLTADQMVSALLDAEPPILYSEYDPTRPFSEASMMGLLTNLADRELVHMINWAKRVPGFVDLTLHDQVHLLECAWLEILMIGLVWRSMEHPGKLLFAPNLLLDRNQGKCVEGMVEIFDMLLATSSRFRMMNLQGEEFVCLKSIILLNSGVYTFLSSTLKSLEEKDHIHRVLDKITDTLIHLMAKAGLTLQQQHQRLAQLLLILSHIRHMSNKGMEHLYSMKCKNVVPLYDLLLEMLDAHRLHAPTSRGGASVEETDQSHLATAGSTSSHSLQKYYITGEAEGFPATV
Glucocorticoid receptor (Homo sapiens), sequence (P04150 whole entry, looked up): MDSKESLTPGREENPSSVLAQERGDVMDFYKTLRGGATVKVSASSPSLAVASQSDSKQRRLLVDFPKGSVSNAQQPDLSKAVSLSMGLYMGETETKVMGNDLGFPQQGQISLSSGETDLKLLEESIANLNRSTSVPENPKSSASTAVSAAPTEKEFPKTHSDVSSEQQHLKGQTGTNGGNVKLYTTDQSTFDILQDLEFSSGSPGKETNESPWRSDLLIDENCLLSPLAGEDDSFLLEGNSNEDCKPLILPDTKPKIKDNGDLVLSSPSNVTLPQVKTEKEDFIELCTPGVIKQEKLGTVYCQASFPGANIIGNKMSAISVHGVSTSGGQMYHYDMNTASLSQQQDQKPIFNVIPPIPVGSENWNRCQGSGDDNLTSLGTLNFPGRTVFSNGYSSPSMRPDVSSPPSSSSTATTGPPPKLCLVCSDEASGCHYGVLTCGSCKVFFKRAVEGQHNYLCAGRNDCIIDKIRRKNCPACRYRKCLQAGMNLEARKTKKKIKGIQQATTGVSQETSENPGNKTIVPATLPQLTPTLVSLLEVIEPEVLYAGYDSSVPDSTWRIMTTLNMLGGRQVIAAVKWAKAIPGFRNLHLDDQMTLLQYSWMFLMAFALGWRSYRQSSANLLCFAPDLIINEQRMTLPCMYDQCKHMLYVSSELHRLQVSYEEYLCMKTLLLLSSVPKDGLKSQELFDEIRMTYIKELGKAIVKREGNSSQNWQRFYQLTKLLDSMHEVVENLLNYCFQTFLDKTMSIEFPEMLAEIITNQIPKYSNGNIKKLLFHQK
Thyroid hormone receptor beta (Homo sapiens), sequence (P10828 whole entry, looked up): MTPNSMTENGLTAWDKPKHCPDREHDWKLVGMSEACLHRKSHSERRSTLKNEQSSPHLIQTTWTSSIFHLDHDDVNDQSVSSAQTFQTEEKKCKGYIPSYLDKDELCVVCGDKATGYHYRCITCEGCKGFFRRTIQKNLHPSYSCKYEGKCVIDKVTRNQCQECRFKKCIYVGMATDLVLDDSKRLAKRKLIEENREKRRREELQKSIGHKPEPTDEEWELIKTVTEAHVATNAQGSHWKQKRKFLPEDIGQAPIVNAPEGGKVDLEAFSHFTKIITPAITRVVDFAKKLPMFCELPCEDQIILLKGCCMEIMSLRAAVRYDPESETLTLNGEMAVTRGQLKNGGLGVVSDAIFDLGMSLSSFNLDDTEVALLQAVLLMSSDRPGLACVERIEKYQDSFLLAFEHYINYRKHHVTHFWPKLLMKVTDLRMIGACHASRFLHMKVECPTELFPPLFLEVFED
Peroxisome proliferator-activated receptor delta (Homo sapiens), sequence (Q03181 whole entry, looked up): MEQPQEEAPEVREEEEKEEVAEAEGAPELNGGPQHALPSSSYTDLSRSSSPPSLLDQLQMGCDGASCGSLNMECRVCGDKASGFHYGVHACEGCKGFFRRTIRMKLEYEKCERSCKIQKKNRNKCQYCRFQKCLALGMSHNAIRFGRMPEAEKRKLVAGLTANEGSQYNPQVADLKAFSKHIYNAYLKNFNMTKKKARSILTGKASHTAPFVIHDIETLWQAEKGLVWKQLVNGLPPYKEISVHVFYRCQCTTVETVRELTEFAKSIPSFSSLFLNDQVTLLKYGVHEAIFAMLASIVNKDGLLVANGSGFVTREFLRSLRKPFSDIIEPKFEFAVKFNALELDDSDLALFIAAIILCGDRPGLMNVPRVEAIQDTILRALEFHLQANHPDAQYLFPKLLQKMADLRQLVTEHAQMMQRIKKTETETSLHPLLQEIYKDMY
Nuclear receptor subfamily 1 group I member 2 (Rattus norvegicus), sequence (Q9R1A7 whole entry, looked up): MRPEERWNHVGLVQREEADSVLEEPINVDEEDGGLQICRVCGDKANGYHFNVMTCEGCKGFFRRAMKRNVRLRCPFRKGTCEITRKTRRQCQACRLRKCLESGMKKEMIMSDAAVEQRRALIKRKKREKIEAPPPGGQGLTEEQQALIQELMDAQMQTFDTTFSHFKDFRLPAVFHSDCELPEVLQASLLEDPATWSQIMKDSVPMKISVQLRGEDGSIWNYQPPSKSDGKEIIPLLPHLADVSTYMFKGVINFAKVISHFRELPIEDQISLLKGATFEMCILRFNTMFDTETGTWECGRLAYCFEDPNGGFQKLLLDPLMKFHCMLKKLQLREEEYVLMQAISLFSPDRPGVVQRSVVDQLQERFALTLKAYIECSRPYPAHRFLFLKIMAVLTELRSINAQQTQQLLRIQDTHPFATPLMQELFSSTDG

Turning to `CC(C)=CC1C(C(=O)OCc2coc(Cc3ccccc3)c2)C1(C)C` (configuration not stated), the Potency entry in assay [1], in [2], in assay [5], in assay [7], in assay [8] and in assay [13] was “inactive” in each case. In addition, the Potency entry in assay [15] is “inactive”. Also, the activation in assay [3] was 3.82% (inactive); in [4], 2.93% (inactive); in [11], 0.13% (inactive); in [12], 3.96% (inactive). For the same compound, the max response was -29.1% in assay [6], -14.2% in [9], 0.368% (inactive) in assay [14] and 7.41% (inactive) in assay [16]. Further, the Potency in assay [10] is 61.1 µM (active).

For the compound `C#CCN1CC(=O)N(COC(=O)[C@@H]2[C@@H](C=C(C)C)C2(C)C)C1=O`, the Potency result in assay [2], in assay [7], in assay [8] and in assay [17] was “inactive” throughout. Moreover, the values for the activation in assay [3] and in assay [4] were 5.41% (inactive) and -0.459% (inactive), respectively. In addition, the figures for the max response in [6] and in [9] were -9.7% and -1.89%, respectively. Further, the activity change % (negative = inhibition) in assay [18] was 21.3% (inactive).

As for `O=C(NC(=O)c1c(F)cccc1F)Nc1ccc(Cl)cc1`, the Potency entry in [1], in assay [2], in assay [7], in assay [17] and in assay [15] was “inactive” in each case. Also, the activation in [3] was 1.72% (inactive); in assay [11] it was 0.393% (inactive). For the same compound, the max response in [6] was -32.8%; in assay [9], -10.4%; in assay [14], -0.376% (inactive); in assay [16] it was 11% (inactive). In assay [18], the activity change % (negative = inhibition) is -1.34% (inactive). In assay [12], the Potency was 2.51 µM (active). Also, the result in [19] was inactive.

Regarding `CSc1nc(NC(C)C)nc(NC(C)C)n1`, the Potency entry in assay [1], in assay [8], in assay [17] and in [13] was “inactive” throughout. For the same compound, in assay [18], the activity change % (negative = inhibition) is -0.16% (inactive). Further, the activation in [12] was -2.16% (inactive). Besides, the max response in assay [14] is 2.18% (inactive).

In the case of `O=C1C=C2C(=CCOC2O)O1` (configuration not stated), the Potency result in assay [1] was “inactive”. Also, the results for the activation in assay [3] and in assay [11] were -4.19% (inactive) and 2.18% (inactive), respectively. Besides, the Potency in [17] was 20 µM (active). For the same compound, in assay [16], the max response is -14.8% (inactive). In addition, the result in assay [19] was inactive.

In the case of `CC(C)N(C(=O)CCl)c1ccccc1`, the activation is -11.4% (inactive) in assay [4] and -1.87% (inactive) in assay [12]. For the same compound, in assay [10], the Potency is 17.2 µM (active). The Potency entry in assay [15] was “inactive”. For the same compound, the compound was classed as inactive in assay [19].
